Calls of active or inactive are those of the source.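 The calls were made as follows, unless noted: active = RAM network inhibition above 8.4% in each of two replicates, 3 SD over the compound average; inconclusive = above 8.4% inhibition in only one replicate; inactive = 8.4% inhibition or less in each replicate.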

A short description of the first test: inhibitors of the yeast RAM network, pilot screen, dse1pr::URA3 reporter, 5-FOA selection (AID 869;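 active = inhibition over a set limit, the all-compound mean plus 3 SD, in both replicate runs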;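 also: 0% = DMSO wells with no growth and 100% = 10 µM 1-NA-PP1 with full growth; RAM network block rescues cells from 5-FOA so hits raise OD615 growth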). As to conditions: S. cerevisiae dse1pr::URA3 5-FOA growth, OD615, 2 d; at 10 µM; active compounds read high; strain carries analog-sensitive mutant Cbk1 kinase.
As to `O=C(Cn1cc2c(n1)CCCCC2)N1CCc2ccccc21`, the inhibition is 2.15% (inactive).

For `CC(C)c1nccn1S(=O)(=O)c1cc(Cl)ccc1Cl`, the inhibition was 1.64% (inactive).

Turning to `CC(=O)Nc1cccc(NC(=O)CSc2nn3c(=O)c(C)nnc3s2)c1`, the inhibition is 1.29% (inactive).

With `CCOc1ccc2nc(Nc3nc4c(c(=O)[nH]3)CCC4)nc(C)c2c1`, the inhibition was 1.01% (inactive).

Take `C(=N\c1c(-c2ccccc2)nc2n1CCS2)/c1ccccc1`: the inhibition is 0.675% (inactive).

For `CCN(CC)S(=O)(=O)c1ccc2oc(C(=O)N3CCOCC3)c(C)c2c1`, the inhibition was -0.09% (inactive).

Turning to `CCOC(=O)C1CCN(Cc2ccc(OC)c(C)c2OC)CC1`, the inhibition was 1.16% (inactive).

As for `Cc1cc(N)n2nc(-c3ccccc3)cc2n1`, the inhibition was 1.33% (inactive).

Regarding `Cc1nnc(SCC(=O)Nc2sc3c(c2C#N)CCCC3)[nH]c1=O`, the inhibition was 0.455% (inactive).

Turning to `Cc1cc(NC(=O)COc2cccc(C)c2C)no1`, the inhibition is 2.08% (inactive).

In the case of `Cc1cc(C)c(NC(=O)CSc2nc3c(c(=O)n2C)SC(C)C3)c(C)c1` (stereo not given), the inhibition is 1.58% (inactive).

With `CC(=O)c1ccc(OCC(O)CN2CCN(CCO)CC2)cc1` (stereo not given), the inhibition is 1.13% (inactive).

Take `CCn1cc(C(=O)NCC2CCCO2)c(=O)c2cc(S(=O)(=O)N(C)C)ccc21` (stereo not given): the inhibition was 2.33% (inactive).

`C=CCSc1nc(N)c2c(C)c(C)sc2n1`: the inhibition is 0.34% (inactive).

Regarding `CC1CCCN(C(=O)c2cc3c(-c4ccc(Cl)cc4)nn(C)c3s2)C1` (stereo not given), the inhibition was 2.07% (inactive).

As to `COc1cccc2cc(C(=O)OC3CCN(C)CC3)c(=O)oc12`, the inhibition was -0.245% (inactive).

Take `COC(=O)c1cn(C(=O)c2ccc(Br)o2)c2ccccc12`: the inhibition was 2.23% (inactive).

On to `COc1cc(NC(=O)C2C3C=CC(C3)C2C(=O)O)c(OC)cc1Cl` (stereo not given), for which the inhibition is 2.7% (inactive).

In the case of `COc1ccc(C2CC(c3ccc(C)cc3)Nc3ncnn32)cc1` (stereo not given), the inhibition is 1.41% (inactive).

Regarding `CCc1ccc(C2CC(c3cccc(OC)c3)n3nc(N)nc3N2)cc1` (stereo not given), the inhibition is 1.21% (inactive).

As for `COc1ccc(NS(=O)(=O)c2coc(C(N)=O)c2)cc1Cl`, the inhibition is 1.92% (inactive).

Take `O=C1c2ccccc2S(=O)(=O)N1CC(O)Cn1c2ccccc2c2ccccc21` (stereo not given): the inhibition is 2.46% (inactive).

For `O=C(Nc1nnc(-c2ccc(Cl)cc2)o1)C1CCCCC1`, the inhibition was 1.51% (inactive).

As to `O=C1c2ccccc2C(Nc2ccc(F)cc2F)N1CCN1CCOCC1` (stereo not given), the inhibition was 1.3% (inactive).

Take `CCOc1ccc(N(CC(=O)NC2CCCCC2)S(=O)(=O)c2c(C)noc2C)cc1`: the inhibition is 3.15% (inactive).

With `Cc1ccc2oc(=O)c3cnn(CC(=O)N4CCCc5ccccc54)c3c2c1`, the inhibition is 3.85% (inactive).

As for `O=C(Nn1cnnc1)C1Cc2ccccc2CN1S(=O)(=O)c1ccc(F)cc1` (stereo not given), the inhibition was 0.38% (inactive).

For `Cc1cc(C)cc(N(CC(=O)NC2CCC(C)CC2)S(=O)(=O)c2c(C)noc2C)c1` (stereo not given), the inhibition was 2.36% (inactive).

Take `Cc1nc2ccccn2c1/C(O)=C1\C(=O)C(=O)N(CCCN(C)C)C1c1ccc(F)cc1` (stereo not given): the inhibition is 0.255% (inactive).

Take `CC(=O)N(C(C)=O)c1ncc2c([nH]c3ccccc32)c1C#N`: the inhibition is 1.25% (inactive).

In the case of `CC(C)c1ccc(C(O)c2cnc(C(C)C)n2C)cc1` (stereo not given), the inhibition is 0.355% (inactive).

Consider `COCCn1cc(C(=O)c2ccccc2OCC(=O)Nc2cc(C)on2)cc(C#N)c1=O`, for which the inhibition was 1.68% (inactive).

For the molecule `O=C(NC(=O)c1cccc(F)c1)OC[C@@H]1CCCN2CCCC[C@H]12`, the inhibition was 0.89% (inactive).

For `CCN1CCN(C(=O)Cn2ncc3ccsc3c2=O)CC1`, the inhibition is 1.72% (inactive).

Turning to `CCCC(=O)Nc1cc(C)c2c(=O)oc3ccccc3c2n1`, the inhibition is 1.65% (inactive).

`Cc1cc(C)c(C#N)c(SCC(=O)Nc2ccc(S(=O)(=O)Nc3onc(C)c3C)cc2)n1`: the inhibition was 1.98% (inactive).

On to `CC1=C(C(N)=O)C(c2ccncc2)n2nc(-c3ccccc3Cl)nc2N1` (stereo not given), for which the inhibition was 1.56% (inactive).

For `O=C(C1CCCN1S(=O)(=O)c1cccc2cccnc12)N1CCn2c1nc1ccccc12` (stereo not given), the inhibition is 0.235% (inactive).

As for `Cc1ccc(C(=O)CC2(O)C(=O)N(C)c3ccc(Br)cc32)c(C)c1` (stereo not given), the inhibition was 2.44% (inactive).

Consider `COc1ccc(OCCSc2nc3ccccc3n2CC(=O)O)cc1`, for which the inhibition is 0.61% (inactive).

The nature of a further test: RAM signaling pathway blockade in yeast – S. cerevisiae, Pdr1DBD-CYC8 efflux-inhibited sensitized strain, primary screen (AID 1298).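 Also: 0% = DMSO untreated cells without growth and 100% = 10 µM 1-NA-PP1 full growth; higher means more yeast growth rescued from 5-FOA killing.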 To be noted: S. cerevisiae cbk1-as DSE1-URA3 strain, 5-FOA growth OD615, 2 d; at 50 µM; active compounds read high.
For the molecule `O=C(Cn1cc2c(n1)CCCCC2)N1CCc2ccccc21`, the RAM network inhibition was 1.83% (inactive).

`CC(C)c1nccn1S(=O)(=O)c1cc(Cl)ccc1Cl`: the RAM network inhibition is 4.6% (inactive).

Turning to `CC(=O)Nc1cccc(NC(=O)CSc2nn3c(=O)c(C)nnc3s2)c1`, the RAM network inhibition is 4.27% (inactive).

With `CCOc1ccc2nc(Nc3nc4c(c(=O)[nH]3)CCC4)nc(C)c2c1`, the RAM network inhibition is 3.45% (inactive).

As to `C(=N\c1c(-c2ccccc2)nc2n1CCS2)/c1ccccc1`, the RAM network inhibition is 6.86% (inactive).

For `CCN(CC)S(=O)(=O)c1ccc2oc(C(=O)N3CCOCC3)c(C)c2c1`, the RAM network inhibition is -0.22% (inactive).

Regarding `CCOC(=O)C1CCN(Cc2ccc(OC)c(C)c2OC)CC1`, the RAM network inhibition was 1.41% (inactive).

In the case of `Cc1cc(N)n2nc(-c3ccccc3)cc2n1`, the RAM network inhibition is 4.23% (inactive).

As for `Cc1nnc(SCC(=O)Nc2sc3c(c2C#N)CCCC3)[nH]c1=O`, the RAM network inhibition is 3.34% (inactive).

`Cc1cc(NC(=O)COc2cccc(C)c2C)no1`: the RAM network inhibition was 2.68% (inactive).

For the molecule `Cc1cc(C)c(NC(=O)CSc2nc3c(c(=O)n2C)SC(C)C3)c(C)c1` (stereo not given), the RAM network inhibition was 4.95% (inactive).

Consider `CC(=O)c1ccc(OCC(O)CN2CCN(CCO)CC2)cc1` (stereo not given), for which the RAM network inhibition was 1.57% (inactive).

On to `CCn1cc(C(=O)NCC2CCCO2)c(=O)c2cc(S(=O)(=O)N(C)C)ccc21` (stereo not given), for which the RAM network inhibition is 1.14% (inactive).

On to `C=CCSc1nc(N)c2c(C)c(C)sc2n1`, for which the RAM network inhibition is 8.79% (inactive).

On to `CC1CCCN(C(=O)c2cc3c(-c4ccc(Cl)cc4)nn(C)c3s2)C1` (stereo not given), for which the RAM network inhibition is 1.62% (inactive).

Regarding `COc1cccc2cc(C(=O)OC3CCN(C)CC3)c(=O)oc12`, the RAM network inhibition is 2.9% (inactive).

`COC(=O)c1cn(C(=O)c2ccc(Br)o2)c2ccccc12`: the RAM network inhibition was 4.65% (inactive).

For the molecule `COc1cc(NC(=O)C2C3C=CC(C3)C2C(=O)O)c(OC)cc1Cl` (stereo not given), the RAM network inhibition was 1.54% (inactive).

Regarding `COc1ccc(C2CC(c3ccc(C)cc3)Nc3ncnn32)cc1` (stereo not given), the RAM network inhibition was 0.05% (inactive).

As for `CCc1ccc(C2CC(c3cccc(OC)c3)n3nc(N)nc3N2)cc1` (stereo not given), the RAM network inhibition was 4.95% (inactive).

As to `COc1ccc(NS(=O)(=O)c2coc(C(N)=O)c2)cc1Cl`, the RAM network inhibition is 1.58% (inactive).

`O=C1c2ccccc2S(=O)(=O)N1CC(O)Cn1c2ccccc2c2ccccc21` (stereo not given): the RAM network inhibition is 0.57% (inactive).

Consider `O=C(Nc1nnc(-c2ccc(Cl)cc2)o1)C1CCCCC1`, for which the RAM network inhibition was 1.36% (inactive).

Turning to `O=C1c2ccccc2C(Nc2ccc(F)cc2F)N1CCN1CCOCC1` (stereo not given), the RAM network inhibition is 0.93% (inactive).

With `CCOc1ccc(N(CC(=O)NC2CCCCC2)S(=O)(=O)c2c(C)noc2C)cc1`, the RAM network inhibition is 1.06% (inactive).

For the molecule `Cc1ccc2oc(=O)c3cnn(CC(=O)N4CCCc5ccccc54)c3c2c1`, the RAM network inhibition was 6.86% (inactive).

On to `O=C(Nn1cnnc1)C1Cc2ccccc2CN1S(=O)(=O)c1ccc(F)cc1` (stereo not given), for which the RAM network inhibition is 4.84% (inactive).

As for `Cc1cc(C)cc(N(CC(=O)NC2CCC(C)CC2)S(=O)(=O)c2c(C)noc2C)c1` (stereo not given), the RAM network inhibition was 11.3% (inactive).

Consider `Cc1nc2ccccn2c1/C(O)=C1\C(=O)C(=O)N(CCCN(C)C)C1c1ccc(F)cc1` (stereo not given), for which the RAM network inhibition was -2.2% (inactive).

For the molecule `CC(=O)N(C(C)=O)c1ncc2c([nH]c3ccccc32)c1C#N`, the RAM network inhibition is 6.06% (inactive).

Consider `CC(C)c1ccc(C(O)c2cnc(C(C)C)n2C)cc1` (stereo not given), for which the RAM network inhibition is 1.77% (inactive).

As for `COCCn1cc(C(=O)c2ccccc2OCC(=O)Nc2cc(C)on2)cc(C#N)c1=O`, the RAM network inhibition was 3.2% (inactive).

For `O=C(NC(=O)c1cccc(F)c1)OC[C@@H]1CCCN2CCCC[C@H]12`, the RAM network inhibition is 9.99% (inactive).

Take `CCN1CCN(C(=O)Cn2ncc3ccsc3c2=O)CC1`: the RAM network inhibition was 0.51% (inactive).

Consider `CCCC(=O)Nc1cc(C)c2c(=O)oc3ccccc3c2n1`, for which the RAM network inhibition is 8.68% (inactive).

As to `Cc1cc(C)c(C#N)c(SCC(=O)Nc2ccc(S(=O)(=O)Nc3onc(C)c3C)cc2)n1`, the RAM network inhibition is 2.19% (inactive).

With `CC1=C(C(N)=O)C(c2ccncc2)n2nc(-c3ccccc3Cl)nc2N1` (stereo not given), the RAM network inhibition is -0.11% (inactive).

Consider `O=C(C1CCCN1S(=O)(=O)c1cccc2cccnc12)N1CCn2c1nc1ccccc12` (stereo not given), for which the RAM network inhibition is 1.58% (inactive).

On to `Cc1ccc(C(=O)CC2(O)C(=O)N(C)c3ccc(Br)cc32)c(C)c1` (stereo not given), for which the RAM network inhibition is 4.59% (inactive).

As for `COc1ccc(OCCSc2nc3ccccc3n2CC(=O)O)cc1`, the RAM network inhibition is 4.44% (inactive).

Values taken from PubChem BioAssay.
